Screens as filed in PubChem.
HSF-1 act = increases HSF-1 driven luciferase reporter signal; actives 1.7% (n = 300,000); NIH3T3-HGL HSF-1 luciferase reporter, MG132, 8 h; 100% = twice DMSO control signal; AID 504408; activation, % at 9 µM;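 active = mean replicate activation of at least 50% with a set share of replicates each reaching 50%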;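 note: 0% = median of the neutral control wells and 100% = twice that signal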
esBAF inh = blocks esBAF chromatin remodeling in mouse ES cells; Bmi1-luciferase knock-in reporter, 24 h; 100% = twice the neutral-well signal; reporter increase, % at 12.5 µM; actives 2% (n = 350,000); AID 602393; in the data active = activation above about 40%;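 note: 0% = median of the plate's neutral control wells and 100% = double that signal; a rise in the Bmi1 reporter signal indicates esBAF inhibition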
Wnt act = Wnt/beta-catenin pathway activation; Wnt/beta-catenin reporter cell assay, activator, plate reader; activation, % at 9.35 µM; actives 1.2% (n = 300,000); AID 743398; in the data active = activation above about 30%, passing the limit was not always enough;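 note: 0% = neutral control wells and 100% = positive control wells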
HSF1 inhib = HSF1 inhibition. NIH3T3-HGL HSE-luciferase, MG132-induced, luminescence 8 h; stronger effect = lower value. activity change, negative = inhibition, % at 7.5 µM (by protocol). actives 0.77% (n = 300,000);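 active = more than half of replicate wells show activity change below -50%, luminescence cut by over half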;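 note: luciferase reports HSF-1 transcriptional activity via heat shock element; 0% = median of DMSO wells and -100% = zero luminescence signal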
MITF act = MITF TRPM1 promoter activation in melanoma cells | SK-MEL-5 TRPM1-promoter luciferase, 24 h; % of positive control, neutral wells = 0 | activation, % at 12.5 µM | actives 0.75% (n = 300,000);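 active = mean activation of at least 80% with every replicate also reaching 80%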;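 note: 0% = neutral control wells and 100% = parthenolide positive control wells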
* marks the source's active call; other numbers are inactive results; ? = inconclusive; . = no result given. A selection: hits, their analogues and other compounds. The true share with any hit is near 3.9%.

SMILES | HSF-1 act | esBAF inh | Wnt act | HSF1 inhib | MITF act
CC1CN(C(=S)NC(=O)C2CCCCC2)CC(C)O1 (configuration not stated) | 52* | . | 0 | 12 | 2
Cc1cc(=O)oc2cc(NC(=O)Cc3ccccc3)ccc12 | 31 | 31 | 14 | 7 | 51
CO[C@@H]1CN(C)C(=O)c2ccc(NC(=O)NC(C)C)cc2OC[C@@H](C)N(Cc2cncnc2)C[C@@H]1C | . | 4 | . | . | .
C[C@]12CC[C@@H]3c4ccc(O)cc4CC[C@H]3[C@@H]1CC[C@@H]2O | -51 | 13 | 9 | -37 | -2
O=C(CC1CC1)Nc1ccc2c(c1)[C@@H]1C[C@H](CC(=O)N3CCCCC3)O[C@H](CO)[C@@H]1O2 | . | 2 | . | . | .
O=C(CSc1nnnn1-c1ccc(Cl)cc1)NC(=O)Nc1ccc2c(c1)OCCO2 | 28 | 56* | 38* | 15 | 76
CCCC(=O)Nc1ccc2c(c1)c1ccccc1n2CC | 15 | . | -1 | 7 | -6
O=C(O)C1Nc2ccc(OC(F)(F)F)cc2C2C=CCC12 (configuration not stated) | 7 | . | . | 2 | .
CCNC(=O)C[C@H]1CC[C@@H](NC(=O)C2CCC2)[C@H](CO)O1 | . | -8 | . | . | .
Fc1ccc(CSc2nc3ccccc3[nH]2)cc1 | 61* | 33 | . | 28 | 104*
C[C@@H]1CCCCO[C@@H](CN(C)Cc2ccc3c(c2)OCO3)[C@H](C)CN([C@H](C)CO)C(=O)c2cc(NC(=O)C3CCCCC3)ccc2O1 | . | -4 | . | . | .
On1onc2c3cc(-c4ccccc4)nc3ccc21 | . | -62 | 39* | . | -14
COC1=CC(=O)C(C2CC(=O)c3c(O)cc(O)cc3O2)=CC1=O (configuration not stated) | 0 | . | -1 | 0 | 16
Cc1cccc(NC(=S)NC(=O)C2CC2)c1 | -5 | 22 | . | 13 | 1
Cc1ccc(C(=O)O/N=C(\N)c2ccccn2)cc1 | -84 | -79 | 0 | -81* | -69
COc1ccc(-n2ncc3c(N4CCC(C)CC4)ncnc32)cc1 | -19 | -32 | 10 | -16 | .
COc1ccc(NC(=O)Nc2cccc(OC)c2)cc1 | 39 | 37 | ? | 2 | 96*
COc1ccc(/C=N/Nc2ccc(C(=O)O)cc2)cc1Br | -82 | -49 | -6 | -78* | -44
O=C(N/N=C\c1ccc(F)cc1)c1csnn1 | 8 | 44* | . | 7 | 26
CCS(=O)(=O)CCSc1nc2ccccc2s1 | 1 | 3 | . | -2 | 17
C=CCN(CC(O)c1cccc([N+](=O)[O-])c1)C(C)CCc1ccccc1 (configuration not stated) | -83 | . | -1 | -78* | -10
c1ccc(Oc2cc(-n3cncn3)ncn2)cc1 | -10 | . | 6 | 2 | 16
Cc1noc(C)c1S(=O)(=O)Nc1ccc2c(c1)C(=O)N([C@H](C)CO)C[C@@H](C)[C@H](CN(C)C(=O)Nc1ccc(F)cc1)OCCCC[C@@H](C)O2 | . | 12 | . | . | .
CCCNC(=O)C[C@H]1CC[C@@H]2[C@H](COC[C@@H](O)CN2C(=O)CC)O1 | . | 4 | . | . | .
Cc1ccc(NC(=O)N(C2=NCC(C)S2)c2ccccc2)cc1 (configuration not stated) | -13 | 43* | . | -3 | ?
SMILES | HSF-1 act | esBAF inh | Wnt act | HSF1 inhib | MITF act
Cc1ccsc1/C=N/Nc1cccc(C(=O)O)c1 | -67 | . | -5 | -54* | -95
COC(=O)c1ccc(NC(=O)Cn2nnc3ccccc32)cc1 | 33 | 71* | 24 | 16 | 54
Cc1cccc(C(=O)NC(=S)NNC(=O)c2ccccc2Cl)c1 | -89 | . | 2 | -86* | 0
CS(=O)(=O)c1ccc(C(=O)OCc2nnc(-c3ccc(Cl)cc3)o2)cc1[N+](=O)[O-] | -95 | 21 | . | -96* | -24
Nc1c(-c2cccc(Cl)c2)cnn1-c1ccccc1 | 37 | 52* | 14 | 18 | 68
Fc1ccc2nc(Nc3ccccc3)sc2c1 | 29 | 92* | 1 | 20 | ?
COc1ccc(C(=O)CN2C(=O)c3ccccc3S2(=O)=O)cc1Br | 1 | . | 5 | -4 | -22
O=S(=O)(c1ccc(Cl)s1)N1CCc2ccccc2C1 | 4 | -1 | . | 23 | -6
CCOC(=O)c1ccc(N/C=C/C(=O)c2ccccc2)cc1 | 1 | . | 74* | 7 | 65
C[C@H](CO)N1C[C@H](C)[C@@H](CN(C)Cc2ccc3c(c2)OCO3)Oc2ccc(NS(=O)(=O)c3ccc(F)cc3)cc2C1=O | . | -6 | . | . | .
Cn1c(C(=O)NCCc2c[nH]c3ccccc23)cc2sccc21 | -3 | 74* | 13 | -8 | 101*
COc1ccc(S(=O)(=O)Nc2ccc3c(c2)CC(=O)N([C@@H](C)CO)C[C@@H](C)[C@@H](CN(C)Cc2ccc(Cl)c(Cl)c2)O3)cc1 | . | 4 | . | . | .
COc1ccc(C(=O)Cc2ccc(F)cc2)c(OC)c1 | ? | 76* | 23 | 15 | 74
N/C(=N\OC(=O)c1ccco1)c1ccc(Cl)cc1 | 25 | ? | 65* | 15 | 56
CCCCC(=O)Nc1ccccc1C(=O)OCC(=O)c1ccc2c(c1)OCCO2 | 24 | . | 23 | -2 | 26
O=C(CCC1CCCC1)N=C1SC2CS(=O)(=O)CC2N1c1ccccc1F (configuration not stated) | 64* | 0 | -1 | 19 | 20
CO[C@H]1CC[C@@H]2CCN(C)C(=O)[C@H](C)CN(C)C(=O)c3cc(C#N)ccc3OC[C@H]1O2 | . | -5 | . | . | .
C[C@@H]1CN([C@@H](C)CO)C(=O)c2cc(NS(=O)(=O)c3ccccc3)ccc2O[C@@H](C)CCCCO[C@H]1CN(C)Cc1ccc(C(=O)O)cc1 | . | 2 | . | . | .
COc1ccc(NC(=O)Nc2ccc3c(c2)C(=O)N([C@@H](C)CO)C[C@H](C)[C@@H](CN(C)C(=O)C2CCCCC2)OCCCC[C@H](C)O3)cc1 | . | 2 | . | . | .
Clc1ccc2c(N/N=C/c3ccccc3Br)ccnc2c1 | 66* | . | 2 | 27 | -84
C[C@H]1CN([C@@H](C)CO)C(=O)c2cccc(NC(=O)c3ccc(-c4nccs4)cc3)c2O[C@H]1CN(C)C(=O)Nc1ccc(F)cc1 | . | -3 | . | . | .
Cc1ccc(OCC(=O)Nc2ccccc2F)cc1C | -9 | . | 43* | 0 | 107*
CO[C@@H]1CN(C)C(=O)c2cc(NC(=O)C3CCOCC3)ccc2OC[C@@H](C)N(C(C)=O)C[C@@H]1C | . | -4 | . | . | .
COc1c(CC=C(C)C)cc(C2CC(=O)c3c(O)cc(O)cc3O2)cc1CC=C(C)C (configuration not stated) | -91 | -12 | -1 | -91* | 10
CCOc1ccccc1NC(=O)c1nnn(-c2ccc3c(c2)OCCO3)c1N | 0 | 22 | 2 | -1 | .
C[C@@H]1CN([C@@H](C)CO)C(=O)c2cc(NS(=O)(=O)c3cccs3)ccc2O[C@@H](C)CCCCO[C@@H]1CN(C)C(=O)c1ccccc1 | . | -5 | . | . | .
